This is an account of results in PubChem BioAssay (NCI).

Test systems include SK-MEL-2 melanoma; EKVX NSCLC; SN12C renal; UO-31 renal; TK-10 renal; ACHN renal; CAKI-1 renal; A498 renal; CCRF-CEM leukemia; SR leukemia; RPMI-8226 leukemia; OVCAR-8 ovarian; OVCAR-5 ovarian; SK-OV-3 ovarian; IGROV1 ovarian; OVCAR-3 ovarian; HS 578T breast; NCI/ADR-RES ovarian; MOLT-4 leukemia; OVCAR-4 ovarian.
What all share (assay): NCI-60 one-dose screen, 48 h (100 = growth as untreated, 0 = no growth, -100 = all killed)
Common to all, as to details: 10 µM unless noted

The panel holds about 83,000 compounds, 20% with a hit somewhere; the sample as a whole holds those more often.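 Method: cells in 96-well plates; compound added at one concentration; 48 h incubation; percent growth measured; values under 10 scored active.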 Values without a mark were called inactive. Active and inactive are the calls of the source.

As to `CCCCCCCCCCCCCOC(=O)c1c(C)[nH]c(/C=C2\N=C(c3ccc[nH]3)C=C2OC)c1C`, the growth in the assay on SK-MEL-2 melanoma is -42.1% (active); in the assay with EKVX NSCLC it was 52.3%; in the assay on SN12C renal, 40.7%; with UO-31 renal, -54.4% (active); with TK-10 renal it was 34.4%; in the assay with ACHN renal, 8.11% (active). Further, the growth with CAKI-1 renal is -7.49% (active); in the assay on A498 renal it was 10.3%; in the assay with CCRF-CEM leukemia it was 17.8%; in the assay on SR leukemia it was -10.8% (active); with RPMI-8226 leukemia it was 11.2%; with OVCAR-8 ovarian, 18.3%. For the same compound, the growth was 44% in the assay with OVCAR-5 ovarian; 47.4% with SK-OV-3 ovarian; 22% in the assay with IGROV1 ovarian; 11.3% in the assay with OVCAR-3 ovarian; 18% in the assay with HS 578T breast; 22.5% with NCI/ADR-RES ovarian.
On to `CC(=O)c1ccc(Nc2nccc(-c3ccc4ccccc4c3)n2)cc1`, for which the growth in the assay on SK-MEL-2 melanoma is 91.7%; with EKVX NSCLC, 96.5%; with SN12C renal, 101%; with UO-31 renal, 86.1%; in the assay on TK-10 renal it was 87.2%; in the assay with ACHN renal, 98.8%. Further, the growth in the assay with CAKI-1 renal was 104%; in the assay with CCRF-CEM leukemia it was 88.3%; with MOLT-4 leukemia, 74.4%; in the assay on RPMI-8226 leukemia, 90%; with OVCAR-8 ovarian it was 96.6%; in the assay on OVCAR-5 ovarian, 99.8%. Besides, the growth with OVCAR-4 ovarian is 105%; in the assay with SK-OV-3 ovarian it was 99.3%; with IGROV1 ovarian it was 86.3%; in the assay on HS 578T breast it was 86.2%; in the assay on NCI/ADR-RES ovarian, 84%.
In the case of `Cc1cccc(Oc2ccc(Nc3ncnc4ccc(NC(=O)CN5CCN(C)CC5)cc34)cc2Cl)c1`, the growth in the assay with SK-MEL-2 melanoma is -70.7% (active); in the assay with EKVX NSCLC, 25.1%; with SN12C renal, 46.4%; with UO-31 renal, 22.2%; in the assay with TK-10 renal it was 18.8%; in the assay with ACHN renal it was -7.41% (active). Also, the growth in the assay with CAKI-1 renal was 12.9%; with CCRF-CEM leukemia, 4.6% (active); with MOLT-4 leukemia, 3.77% (active); in the assay with SR leukemia, 4.43% (active); in the assay on RPMI-8226 leukemia it was -27.9% (active); with OVCAR-8 ovarian, 13.2%. For the same compound, the growth is 68.2% in the assay on OVCAR-5 ovarian; -13.5% (active) in the assay with OVCAR-4 ovarian; 6.73% (active) with SK-OV-3 ovarian; -21.9% (active) with IGROV1 ovarian; 10.1% in the assay with OVCAR-3 ovarian; -2.13% (active) in the assay on HS 578T breast. Besides, the growth in the assay with NCI/ADR-RES ovarian was 46.9%.
Turning to `CC(C)(C)n1cc(-c2ccnc(NCCCNS(=O)(=O)c3ccc(C(F)(F)F)cc3)c2)c(-c2cccc(F)c2)n1`, the growth in the assay with SK-MEL-2 melanoma was 93.6%; with EKVX NSCLC, 78.7%; in the assay on SN12C renal, 82.8%; in the assay on UO-31 renal, 78%; with TK-10 renal, 108%; in the assay on ACHN renal, 85.7%. In addition, the growth in the assay with CAKI-1 renal is 90.3%; in the assay with CCRF-CEM leukemia, 73.8%; with MOLT-4 leukemia it was 65.3%; with SR leukemia, 25.2%; in the assay with RPMI-8226 leukemia, 55.9%; in the assay on OVCAR-8 ovarian it was 83.1%. Further, the growth in the assay on OVCAR-5 ovarian is 85.4%; in the assay with OVCAR-4 ovarian, 99.7%; with SK-OV-3 ovarian it was 94.2%; with IGROV1 ovarian it was 84.1%; in the assay on HS 578T breast, 95%; in the assay on NCI/ADR-RES ovarian it was 76.5%.
With `CCN1C(=O)N(CC)C2C1NN=c1s/c(=C\c3cnc(C)n3C)c(=O)n12` (stereo not drawn), the growth was 39.2% in the assay on SK-MEL-2 melanoma; 49.7% in the assay on EKVX NSCLC; 33.4% with SN12C renal; 40.9% in the assay with UO-31 renal; 51.5% in the assay with TK-10 renal; 34.3% with ACHN renal. Also, the growth in the assay on CAKI-1 renal is 26%; with CCRF-CEM leukemia it was 9.03% (active); with MOLT-4 leukemia it was 35%; in the assay on SR leukemia, 25.3%; with RPMI-8226 leukemia, 20.1%; in the assay on OVCAR-8 ovarian, 14.8%. Moreover, the growth with OVCAR-5 ovarian was 35.2%; with OVCAR-4 ovarian, 52%; in the assay with SK-OV-3 ovarian it was 27.9%; in the assay with IGROV1 ovarian it was 35.1%; in the assay on OVCAR-3 ovarian, -17.6% (active); in the assay with HS 578T breast it was -1.81% (active). The growth with NCI/ADR-RES ovarian is 75.4%.
Regarding `CCN1C(=O)N(CC)C2C1NC(=S)N2/N=C/c1ccc(C(F)(F)F)cc1` (stereo not drawn), the growth was 87.9% with SK-MEL-2 melanoma; 81.6% in the assay with EKVX NSCLC; 82.4% in the assay with SN12C renal; 62.3% in the assay on UO-31 renal; 95% in the assay with TK-10 renal; 79% with ACHN renal. For the same compound, the growth in the assay with CAKI-1 renal is 37%; in the assay with CCRF-CEM leukemia, 80.2%; with MOLT-4 leukemia it was 70.5%; with SR leukemia it was 28.4%; in the assay with RPMI-8226 leukemia, 76.8%; in the assay with OVCAR-8 ovarian, 86.8%. Further, the growth was 81.3% with OVCAR-5 ovarian; 72.7% with OVCAR-4 ovarian; 79% with SK-OV-3 ovarian; 60.6% in the assay on IGROV1 ovarian; 64.8% in the assay with OVCAR-3 ovarian; 66.2% with HS 578T breast. Moreover, the growth with NCI/ADR-RES ovarian is 69.5%.
Turning to `Cc1ccc(Cl)cc1NC(=O)c1sc2nc3c(cc2c1N)C(=O)CCC3`, the growth in the assay on SK-MEL-2 melanoma is 64.5%; with EKVX NSCLC, 75.3%; in the assay on SN12C renal it was 80.6%; in the assay on UO-31 renal, 83.4%; with TK-10 renal it was 96.6%; in the assay on ACHN renal it was 55.9%. Further, the growth was 41.4% in the assay on CAKI-1 renal; 49.2% in the assay on CCRF-CEM leukemia; 84.9% in the assay with MOLT-4 leukemia; 68.9% in the assay with SR leukemia; 95.1% in the assay on RPMI-8226 leukemia; 90% with OVCAR-8 ovarian. In addition, the growth with OVCAR-5 ovarian is 94.2%; with OVCAR-4 ovarian it was 90.1%; in the assay with SK-OV-3 ovarian it was 42.4%; with IGROV1 ovarian, 75.7%; in the assay on OVCAR-3 ovarian, 22.1%; in the assay on HS 578T breast it was 60.9%. For the same compound, the growth in the assay with NCI/ADR-RES ovarian is 43.8%.
As for `O=C(Cn1nnc2ccccc21)N/N=C/c1c[nH]c2ccccc12`, the growth in the assay on SK-MEL-2 melanoma is 38.4%; in the assay with EKVX NSCLC, 62.4%; in the assay on SN12C renal it was 45.9%; in the assay with UO-31 renal, 52.4%; in the assay on TK-10 renal, 64.7%; in the assay with ACHN renal it was 64.1%. Further, the growth is 45.7% in the assay with CAKI-1 renal; 47.7% in the assay on CCRF-CEM leukemia; 29.9% in the assay on MOLT-4 leukemia; 18.3% with SR leukemia; 45% in the assay with RPMI-8226 leukemia; 44.8% in the assay with OVCAR-8 ovarian. Besides, the growth is 71.9% in the assay on OVCAR-5 ovarian; 82% with OVCAR-4 ovarian; 65.7% in the assay with SK-OV-3 ovarian; 54.1% in the assay on IGROV1 ovarian; 22.4% in the assay on OVCAR-3 ovarian; 57.5% with HS 578T breast. Further, the growth with NCI/ADR-RES ovarian was 47.6%.
